Assay [1] addresses Lysosomal acid glucosylceramidase (Homo sapiens) (UniProt P04062). Description: Glucocerebrosidase-p2 (AID 348; in the data active = potency below about 10 µM; note: potency is the fitted concentration of half-maximal effect). Particulars: purified GBA, blue fluorogenic substrate, 40 min. The procedure, abridged:
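Compounds titrated from 0.6 nM upwards against 0.2 nM enzyme in pH 5.9 citric acid/KH2PO4, taurocholate, tween-20; blue fluorogenic substrate 80 uM, 40 min room temperature, stopped and read Ex 365/Em 440 for AC50.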

The nature of assay [2]: AP1 Signaling Pathway (AID 357; active = well fitted curve in either direction with a large enough effect, not every such curve was filed as active;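 note: ME-180 reporter cells stimulated with EGF at its EC50 level; % is set by controls: 0 for no effect and ±100 for the full control effect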). Particulars: ME-180 AP-1-bla reporter, EGF-induced, beta-lactamase ratio, 5 h; at 7.69 µM (top of the series) unless noted. The gist of the method:
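Modulation of EGF-driven AP-1 transcription was assessed with a beta-lactamase reporter in ME-180 cells. Compound and EC50 EGF were co-incubated 5 hours at 37 °C before 2.5-hour CCF4 loading at room temperature and dual-emission reading.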

Assay [3] concerns the target Cytochrome P450 1A2 (Homo sapiens) (UniProt P05177). Description: p450-cyp1a2 (AID 410; calls by dose curve; note: potency is the fitted concentration of half-maximal effect). Particulars: recombinant CYP1A2, luciferin-ME demethylation, luminescence; series mostly up to 57 µM. The procedure, abridged: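 Inhibition was calculated relative to 57 uM furafylline (full inhibition). The reaction used human CYP1A2 at 20nM with Luciferin-ME at its Km, 100uM, driven by an NADPH-regenerating system for 60 min at room temperature.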

Assay [4] in a line: NFAT Signaling Pathway (AID 444; active = well fitted curve in either direction with a large enough effect, not every such curve was filed as active;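 note: carbachol stimulus at about its EC50 of 1 µM final; % is set by controls: 0 for no effect and ±100 for the full control effect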). Particulars: Jurkat NFAT-bla M1, carbachol, beta-lactamase ratio, 5 h; at 7.69 µM (top of the series) unless noted. The gist of the method: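 Read-out: CCF4 FRET ratio (460 nm/530 nm) after 1 h RT dye loading, used for %activity and AC50 from titration series. Cells: Jurkat NFAT-β-lactamase/M1 line, treated with compound plus 1 uM carbachol for 5 h, 37 °C.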

Assay [5] can be described thus: Stat Signaling Pathway (AID 446; active = well fitted curve in either direction with a large enough effect, not every such curve was filed as active;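 note: ME-180 cervical cancer cells given 40 pM IL-6 alongside compound; SIE-controlled beta-lactamase reporter measured as 460/530 nm FRET emission ratio; % is set by controls: 0 for no effect and ±100 for the full control effect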). Particulars: ME-180 SIE beta-lactamase reporter, IL-6 stimulated, 5 h; at 7.69 µM (top of the series) unless noted. The gist of the method: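 Screening format detects activators and inhibitors alike: ME-180 SIE-bla cells stimulated at 40 pM IL-6 for 5 hrs with compound, then dual-emission beta-lactamase read at 405 nm excitation.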

Assay [6] has as its target Glucocorticoid receptor (Homo sapiens) (UniProt P04150). Put plainly: GR-GFP Redistribution (AID 450;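 active = compounds whose dose series gives a full or clear partial fitted curve of increased nuclear translocation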; note: potency is the fitted concentration of half-maximal effect). Particulars: U2OS GR-GFP nuclear translocation, laser cytometry, 2 h.
For assay [7] the target is unchanged. Put plainly: GR-EFC Redistribution (AID 451; calls by dose curve; note: potency is the fitted concentration of half-maximal effect). Particulars: CHO-K1 GR-EFC translocation, beta-gal luminescence, 2 h. The procedure, abridged:
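Translocation of GR-ED fusion to nuclear EA restores b-gal, read by luminescence after 1 h room-temperature detection. Engineered CHO-K1 biosensor cells, 1,000/well, exposed 2 h at 37 C to titrations up to 46 uM final.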

Assay [8] has as its target Mitogen-activated protein kinase 10 (Mus musculus) (UniProt Q61831). Description: JNK3 AlphaScreen Assay (AID 530; active = well fitted curve in either direction with a large enough effect, not every such curve was filed as active;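 note: kinase came from lysate of stimulated human HepG2 cells; signal reports phosphorylation of biotinylated GST-cJun 1-79 at Ser73 with 10 µM ATP; % is set by controls: 0 for no effect and ±100 for the full control effect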). Particulars: JNK3 lysate, c-Jun phosphorylation; series mostly up to 57.1 µM. The gist of the method: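 Room-temperature AlphaScreen kinase assay; pre-activated HepG2 lysate as JNK3 source, biotin-GST-cJun(1-79) substrate, 10 uM ATP, compound 15 min preincubation.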

Assay [9] has as its target 3',5'-cyclic-AMP phosphodiesterase 4B (Homo sapiens) (UniProt Q07343). Put plainly: qHTS Assay for Inhibitors of PDE-IV (AID 607; active = well fitted activation curve with a large enough effect in the main read-out, with a control signal flat, not every such curve was filed as active; note: % of control where 0% means no effect). Particulars: HEK293 ACTOne CNG channel cells, membrane potential fluorescence; series mostly up to 22.9 µM. The procedure, abridged: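 The readout is membrane depolarisation from a cAMP-sensing CNG channel, detected with a potential dye at ex 535/em 590. Cells were HEK293-derived (endogenous PDE-IV) at 1000 cells/well, titrated up to 22.9 uM final.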

For assay [10], the target named is Cytochrome P450 2C9 (Homo sapiens) (UniProt P11712). Put plainly: qHTS Assay for Inhibitors and Substrates of Cytochrome P450 2C9 (AID 883). Note: % is set by controls: 0 for no effect and ±100 for the full control effect; nearly all actives have a fitted effect of over 60% in size. Particulars: recombinant CYP2C9, luciferin-H luminescence, 60 min; series mostly up to 57.1 µM. The gist of the method:
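Inhibition of CYP2C9 is scored as loss of luminescence, with 57uM sulphaphenazole defining 100% inhibition. Substrate Luciferin-H is used at 100uM, equal to its KM; enzyme at 10nM in 25mM KPO4, 60 min at 37C with NADPH regeneration.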

For assay [11], the target named is Cytochrome P450 3A4 (Homo sapiens) (UniProt P08684). Put plainly: qHTS Assay for Inhibitors and Substrates of Cytochrome P450 3A4 (AID 884). Note: nearly all actives have a fitted effect of over 50% in size. Note: potency is the fitted concentration of half-maximal effect. Particulars: recombinant CYP3A4, Luciferin-PPXE luminescence; series mostly up to 57.1 µM. The procedure, abridged: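 20 nM human CYP3A4 with 25 uM Luciferin-PPXE (at KM) in 200 mM KPO4, preincubated 10 min with compound; NADPH regeneration started a 60 min RT reaction. Luciferin detected by luminescence, normalized to 57 uM ketoconazole as full inhibition.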

For assay [12] the target is unchanged. Put plainly: qHTS Assay for Activators of Cytochrome P450 3A4 (AID 885). Note: nearly all actives have a fitted effect of over 65% in size. Note: potency is the fitted concentration of half-maximal effect. Particulars: recombinant CYP3A4, Luciferin-PPXE luminescence, 60 min; series mostly up to 57.1 µM. The procedure, abridged: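 Steps: enzyme/substrate mix dispensed; compound added, 10 min RT; NADPH regeneration solution added, 60 min RT; luciferin detection buffer stops reaction; 20 min later luminescence measured.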

Assay [13] is described as follows: qHTS Assay for Identification of Small Molecule Agonists for Hypoxia Response Element Signaling Pathway (AID 914; active = well fitted activation curve with a large enough effect in the signal ratio, with a control signal flat, not every such curve was filed as active; the % refers to the signal ratio; note: % of control where 0% means no effect). Particulars: ME-180 (cervical carcinoma) HRE-bla reporter, beta-lactamase ratio, CoCl2, 17 h; activation: hits give high values. The procedure, abridged: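 Reporter activity (beta-lactamase, CCF4 460nm/530nm ratio) in HRE-bla ME-180 cells is recorded after 17 h compound exposure with EC50 CoCl2 at 37 degrees Celsius. AC50 values come from titration data.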

Assay [14] has as its target Dual specificity protein kinase CLK4 (Homo sapiens) (UniProt Q9HAZ1). Put plainly: qHTS Assay for Inhibitors of CDC-like Kinase 4 (Kinase-Glo Assay) (AID 1770). Note: nearly all actives have a fitted effect of over 65% in size. Note: potency is the fitted concentration of half-maximal effect. Particulars: recombinant Clk4, Kinase-Glo ATP depletion luminescence; series mostly up to 66.7 µM. The gist of the method:
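Inhibition was judged from remaining ATP, measured by Ultra-Glo luciferase bioluminescence after Clk4 (25 nM) had acted on RS peptide at 1 uM ATP for 4.5 hours, room temperature.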

The target is the same in assay [15]. Description: qHTS Assay for Inhibitors of CDC-like Kinase 4 (ADP-FP Assay) (AID 1795). Note: nearly all actives have a fitted effect of over 60% in size. Note: potency is the fitted concentration of half-maximal effect. Particulars: Transcreener ADP fluorescence polarization; series mostly up to 50 µM. The gist of the method: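 Inhibition of ADP formation by 6.25 nM Clk4 is measured using 1 uM ATP and 100 uM RS repeat peptide over one hour. Produced ADP displaces a fluorescent tracer from antibody, lowering polarization.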

The target of assay [16] is Ubiquitin carboxyl-terminal hydrolase 1 (Homo sapiens) (UniProt O94782). Description: Inhibitors of USP1/UAF1: Pilot qHTS (AID 504865). Note: nearly all actives have a fitted effect of over 35% in size. Note: potency is the fitted concentration of half-maximal effect. Particulars: purified USP1/UAF1, Ub-rhodamine cleavage fluorescence; series mostly up to 54.9 µM. The procedure, abridged: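 Kinetic fluorescence assay: 1nM USP1/UAF1, 15 min compound preincubation, then 150nM Ub-Rho; 480/540 nm.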
Assay [17] in a line: Primary qHTS for small molecule stabilizers of the endoplasmic reticulum resident proteome: Secreted ER Calcium Modulated Protein (SERCaMP) assay (AID 1508630). Note: % is set by controls: 0 for no effect and ±100 for the full control effect. Particulars: SH-SY5Y GLuc-SERCaMP (Gaussia luciferase released on ER calcium loss) secretion, thapsigargin, luminescence; series mostly up to 38.4 µM. The gist of the method: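 GLuc-SERCaMP-expressing SH-SY5Y cells, pretreated 16 h with compound, are challenged with thapsigargin to empty ER calcium stores; after 4 h, coelenterazine is added directly to the medium and luminescence is imaged.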

Assay [18] has as its target Cytochrome P450 2C19 (Homo sapiens) (UniProt P33261). Put plainly: qHTS Assay for Inhibitors and Substrates of Cytochrome P450 2C19 (AID 899). Note: potency is the fitted concentration of half-maximal effect; nearly all actives have a fitted effect of over 60% in size. Particulars: recombinant CYP2C19, luciferin-H EGE luminescence; series mostly up to 57.1 µM. The gist of the method:
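5nM enzyme + 10uM Luciferin-H EGE (=KM), 50mM KPO4; cpd pin-transferred, 10 min 37C; NADPH regen, 60 min 37C; stopped w/ luciferin detection reagent, 20 min; luminescence. Normalized to 57uM ketoconazole (AC100).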

Values without a mark were called inactive. Results filed as inconclusive are left out. The source made the active and inactive calls. Unless noted, calls come from the whole dose curve; as a rule, active = well fitted curve in the direction sought with a large enough effect; inconclusive = small, poorly fitted or top-dose-only effect, or another doubt; inactive = no such curve, though single readings can be large; an effect the other way counts as inactive or inconclusive. Where only a bound is given, the exact number is not on record here.

Lysosomal acid glucosylceramidase (Homo sapiens), sequence (P04062 whole entry, looked up): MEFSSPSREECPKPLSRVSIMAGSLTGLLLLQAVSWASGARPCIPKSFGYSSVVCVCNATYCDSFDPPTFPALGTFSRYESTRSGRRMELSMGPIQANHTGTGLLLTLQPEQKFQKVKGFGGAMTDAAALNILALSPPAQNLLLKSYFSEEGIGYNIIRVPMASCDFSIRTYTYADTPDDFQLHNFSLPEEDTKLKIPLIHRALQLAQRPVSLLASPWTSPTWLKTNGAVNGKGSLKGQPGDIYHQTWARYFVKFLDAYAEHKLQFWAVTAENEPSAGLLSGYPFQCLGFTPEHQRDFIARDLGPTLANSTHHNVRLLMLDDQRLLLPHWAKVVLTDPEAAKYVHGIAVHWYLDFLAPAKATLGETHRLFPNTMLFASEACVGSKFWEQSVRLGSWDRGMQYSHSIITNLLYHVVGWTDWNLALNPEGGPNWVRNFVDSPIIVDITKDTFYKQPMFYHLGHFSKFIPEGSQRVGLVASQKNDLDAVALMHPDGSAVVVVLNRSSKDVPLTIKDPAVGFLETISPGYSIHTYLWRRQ
Cytochrome P450 3A4 (Homo sapiens), sequence (P08684 whole entry, looked up): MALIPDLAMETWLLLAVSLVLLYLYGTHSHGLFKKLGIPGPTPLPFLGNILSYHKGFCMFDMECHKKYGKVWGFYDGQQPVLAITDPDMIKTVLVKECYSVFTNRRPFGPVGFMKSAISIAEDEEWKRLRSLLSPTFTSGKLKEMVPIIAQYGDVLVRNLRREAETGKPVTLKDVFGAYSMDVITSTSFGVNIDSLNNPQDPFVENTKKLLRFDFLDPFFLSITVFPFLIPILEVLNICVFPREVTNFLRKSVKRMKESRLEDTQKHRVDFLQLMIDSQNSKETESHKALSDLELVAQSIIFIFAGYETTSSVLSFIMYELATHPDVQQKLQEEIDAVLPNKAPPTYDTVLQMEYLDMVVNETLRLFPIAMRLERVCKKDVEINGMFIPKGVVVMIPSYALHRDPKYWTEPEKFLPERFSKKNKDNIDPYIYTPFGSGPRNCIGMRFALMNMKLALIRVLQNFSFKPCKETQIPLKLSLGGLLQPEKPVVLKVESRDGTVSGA
Glucocorticoid receptor (Homo sapiens), sequence (P04150 whole entry, looked up): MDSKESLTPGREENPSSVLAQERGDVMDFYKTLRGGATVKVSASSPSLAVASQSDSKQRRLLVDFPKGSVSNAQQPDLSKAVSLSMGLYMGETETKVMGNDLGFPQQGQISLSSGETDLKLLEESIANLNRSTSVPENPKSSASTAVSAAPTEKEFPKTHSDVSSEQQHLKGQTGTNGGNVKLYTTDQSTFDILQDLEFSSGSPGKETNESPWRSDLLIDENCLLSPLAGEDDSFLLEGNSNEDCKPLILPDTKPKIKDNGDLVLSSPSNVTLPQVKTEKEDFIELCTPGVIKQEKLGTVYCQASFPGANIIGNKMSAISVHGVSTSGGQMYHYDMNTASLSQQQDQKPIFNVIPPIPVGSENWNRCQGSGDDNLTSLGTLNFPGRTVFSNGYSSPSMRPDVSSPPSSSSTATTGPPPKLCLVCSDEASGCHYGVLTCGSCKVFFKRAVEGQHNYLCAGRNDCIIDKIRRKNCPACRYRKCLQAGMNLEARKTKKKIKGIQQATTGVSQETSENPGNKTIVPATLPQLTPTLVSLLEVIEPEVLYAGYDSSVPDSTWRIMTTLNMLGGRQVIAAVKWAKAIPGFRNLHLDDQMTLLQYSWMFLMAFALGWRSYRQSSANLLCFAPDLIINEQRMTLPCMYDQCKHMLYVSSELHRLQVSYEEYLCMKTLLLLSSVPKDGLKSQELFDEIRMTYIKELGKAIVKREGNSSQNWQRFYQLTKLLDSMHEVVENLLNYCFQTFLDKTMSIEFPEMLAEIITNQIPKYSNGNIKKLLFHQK
Dual specificity protein kinase CLK4 (Homo sapiens), sequence (Q9HAZ1 whole entry, looked up): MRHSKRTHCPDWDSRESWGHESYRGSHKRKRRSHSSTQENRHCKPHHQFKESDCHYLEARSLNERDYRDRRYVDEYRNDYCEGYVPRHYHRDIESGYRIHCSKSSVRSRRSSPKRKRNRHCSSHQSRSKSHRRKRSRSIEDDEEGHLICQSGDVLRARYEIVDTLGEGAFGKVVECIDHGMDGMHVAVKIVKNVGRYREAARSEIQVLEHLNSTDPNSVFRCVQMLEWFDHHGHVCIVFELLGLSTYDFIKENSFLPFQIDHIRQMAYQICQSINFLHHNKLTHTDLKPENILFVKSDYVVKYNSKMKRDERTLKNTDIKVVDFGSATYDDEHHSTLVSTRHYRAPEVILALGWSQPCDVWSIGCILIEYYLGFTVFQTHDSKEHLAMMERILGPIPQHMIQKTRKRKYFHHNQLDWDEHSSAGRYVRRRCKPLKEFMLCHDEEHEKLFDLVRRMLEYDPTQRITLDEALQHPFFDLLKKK
Ubiquitin carboxyl-terminal hydrolase 1 (Homo sapiens), sequence (O94782 whole entry, looked up): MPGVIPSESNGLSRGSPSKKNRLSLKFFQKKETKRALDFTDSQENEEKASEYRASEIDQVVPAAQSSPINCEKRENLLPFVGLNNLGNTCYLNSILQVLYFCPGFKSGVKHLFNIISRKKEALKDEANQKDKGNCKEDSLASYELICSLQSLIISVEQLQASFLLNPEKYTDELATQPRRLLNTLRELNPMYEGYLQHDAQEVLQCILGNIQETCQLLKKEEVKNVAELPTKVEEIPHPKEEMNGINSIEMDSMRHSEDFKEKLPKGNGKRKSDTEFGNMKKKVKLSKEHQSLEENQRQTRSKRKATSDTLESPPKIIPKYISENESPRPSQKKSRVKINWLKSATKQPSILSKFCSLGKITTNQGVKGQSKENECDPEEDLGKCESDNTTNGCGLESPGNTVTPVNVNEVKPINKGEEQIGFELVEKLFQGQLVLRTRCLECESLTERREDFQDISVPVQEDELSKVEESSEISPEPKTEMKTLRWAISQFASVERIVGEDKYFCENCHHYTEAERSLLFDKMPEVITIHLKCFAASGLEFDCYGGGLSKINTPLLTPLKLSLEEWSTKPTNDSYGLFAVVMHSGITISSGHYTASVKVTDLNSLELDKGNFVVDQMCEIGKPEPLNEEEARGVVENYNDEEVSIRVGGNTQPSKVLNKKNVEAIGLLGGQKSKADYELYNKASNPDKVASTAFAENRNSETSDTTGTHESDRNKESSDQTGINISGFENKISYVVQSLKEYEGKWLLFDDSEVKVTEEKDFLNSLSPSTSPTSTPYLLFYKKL
Cytochrome P450 1A2 (Homo sapiens), sequence (P05177 whole entry, looked up): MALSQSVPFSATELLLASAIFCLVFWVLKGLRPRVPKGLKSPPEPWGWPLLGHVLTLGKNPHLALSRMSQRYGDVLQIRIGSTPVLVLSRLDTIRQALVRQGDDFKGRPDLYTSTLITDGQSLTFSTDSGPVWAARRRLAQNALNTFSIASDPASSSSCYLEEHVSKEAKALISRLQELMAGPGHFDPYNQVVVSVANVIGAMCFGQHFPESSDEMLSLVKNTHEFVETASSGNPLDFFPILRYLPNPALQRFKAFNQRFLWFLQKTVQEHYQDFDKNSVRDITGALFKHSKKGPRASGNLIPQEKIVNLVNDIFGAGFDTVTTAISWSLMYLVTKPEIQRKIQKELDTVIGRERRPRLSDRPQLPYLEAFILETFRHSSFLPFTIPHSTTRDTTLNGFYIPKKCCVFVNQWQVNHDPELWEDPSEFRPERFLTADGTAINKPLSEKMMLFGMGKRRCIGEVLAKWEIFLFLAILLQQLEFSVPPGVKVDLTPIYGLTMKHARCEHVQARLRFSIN
3',5'-cyclic-AMP phosphodiesterase 4B (Homo sapiens), sequence (Q07343 whole entry, looked up): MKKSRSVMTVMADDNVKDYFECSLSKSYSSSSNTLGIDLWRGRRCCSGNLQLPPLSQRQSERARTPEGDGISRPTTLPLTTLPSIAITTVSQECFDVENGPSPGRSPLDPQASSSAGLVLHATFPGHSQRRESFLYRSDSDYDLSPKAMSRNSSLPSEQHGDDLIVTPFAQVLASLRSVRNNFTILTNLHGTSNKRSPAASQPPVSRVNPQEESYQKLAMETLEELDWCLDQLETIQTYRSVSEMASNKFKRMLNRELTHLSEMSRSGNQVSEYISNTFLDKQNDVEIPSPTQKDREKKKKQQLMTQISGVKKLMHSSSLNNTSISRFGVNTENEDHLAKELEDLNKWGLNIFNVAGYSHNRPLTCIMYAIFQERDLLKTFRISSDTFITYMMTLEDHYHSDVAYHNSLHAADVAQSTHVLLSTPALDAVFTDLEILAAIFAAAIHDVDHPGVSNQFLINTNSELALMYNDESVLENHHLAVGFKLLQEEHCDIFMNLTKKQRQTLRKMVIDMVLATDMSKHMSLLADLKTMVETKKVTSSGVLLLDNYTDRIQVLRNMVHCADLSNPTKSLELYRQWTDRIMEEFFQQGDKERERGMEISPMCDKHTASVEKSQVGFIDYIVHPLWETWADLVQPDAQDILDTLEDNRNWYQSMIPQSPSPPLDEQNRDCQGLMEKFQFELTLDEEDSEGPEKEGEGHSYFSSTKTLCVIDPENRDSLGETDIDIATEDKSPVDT
Cytochrome P450 2C19 (Homo sapiens), sequence (P33261 whole entry, looked up): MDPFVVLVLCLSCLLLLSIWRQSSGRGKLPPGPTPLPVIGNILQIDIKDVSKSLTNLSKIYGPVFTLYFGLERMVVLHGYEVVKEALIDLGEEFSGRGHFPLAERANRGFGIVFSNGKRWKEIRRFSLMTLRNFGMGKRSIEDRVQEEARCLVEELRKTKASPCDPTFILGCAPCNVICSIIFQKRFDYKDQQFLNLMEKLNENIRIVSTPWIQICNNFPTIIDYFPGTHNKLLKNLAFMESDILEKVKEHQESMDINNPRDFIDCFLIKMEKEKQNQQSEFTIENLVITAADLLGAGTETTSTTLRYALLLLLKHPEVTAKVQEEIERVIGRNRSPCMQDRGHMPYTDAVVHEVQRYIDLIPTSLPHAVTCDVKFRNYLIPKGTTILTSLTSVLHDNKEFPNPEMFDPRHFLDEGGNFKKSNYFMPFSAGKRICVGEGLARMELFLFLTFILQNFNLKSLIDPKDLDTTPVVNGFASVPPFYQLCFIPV

`Cc1cnc(CNc2cc(-c3ccccc3C(F)(F)F)ncn2)cn1`: the Potency is over 11.4 µM in assay [1]; 25.1 µM (active) in assay [3]; over 46 µM in assay [6]; over 46 µM in assay [7]; 6.31 µM (active) in assay [12]. Also, the activity change, negative = inhibition in assay [2] is 3.5%; in assay [4], 10.7%; in [10], 49.4% [at 2.29 µM]. The activity, negative = inhibition in [5] was 8.02%. Besides, the Potency result in [8], in assay [9], in assay [11], in [14], in assay [15] and in assay [16] was “inactive” throughout. Further, in [13], the activation is 4.59%. The result in [17] was inactive.

Turning to `CN(C)c1ncc2nc(-c3ccc(Cl)cc3)c(=O)n(CCC#N)c2n1`, the results for the Potency in assay [1], in [6] and in [7] were over 11.4 µM, over 9.22 µM and over 46 µM, respectively. The results for the activity change, negative = inhibition in [2] and in assay [4] were 7.51% and 17.6%, respectively. Moreover, the activity, negative = inhibition in [5] was 17.6%. Moreover, the Potency result in assay [8], in assay [9], in [14], in assay [15] and in assay [16] was “inactive” in each case. In addition, the result in [17] was inactive.

As to `N#Cc1cccc(-c2nc(NCc3cccnc3)c3ccccc3n2)c1`, the Potency was over 11.4 µM in assay [1]; 0.251 µM (active) in assay [3]; over 46 µM in [6]; over 46 µM in [7]; 5.01 µM (active) in assay [11]. Moreover, the activity change, negative = inhibition in assay [2] is -20.1%; in assay [4] it was 28.2%. Also, the activity, negative = inhibition in [5] is -21.4%. Also, the Potency result in assay [8], in [12], in assay [14] and in assay [16] was “inactive” throughout. The result in assay [17] was inactive.

With `O=c1c(-c2cccs2)nc2cnc(N3CCNCC3)nc2n1Cc1cccs1`, the Potency in assay [1] was over 11.4 µM; in assay [3], 3.98 µM (active); in assay [6] it was over 9.22 µM; in [7] it was over 46 µM; in assay [11] it was 2.51 µM (active); in assay [18], 5.01 µM (active). Also, the Potency in [16] was 28.2 µM (active). Moreover, the Potency result in [8], in [9], in assay [12], in assay [14] and in assay [15] was “inactive” each time. Further, the outcome in [17] was inactive.

As to `CN(C)c1ncnc2ccc(-c3cccc(C#N)c3)cc12`, the Potency in assay [1] is over 11.4 µM; in assay [6] it was over 46 µM; in assay [7], over 46 µM; in [14], 14.1 µM (active). Besides, in assay [2], the activity change, negative = inhibition was -26.8%. Further, the activity, negative = inhibition in [5] is 21.1%. For the same compound, the Potency entry in [8], in assay [9], in [12], in [15] and in assay [16] was “inactive” throughout. Also, the outcome in assay [17] was inactive.

For `COc1ccc2[nH]cc(CCNc3cc(-c4ccc5c(c4)OCO5)ncn3)c2c1`, in assay [4], the activity change, negative = inhibition is 19.3%. The Potency is over 46 µM in assay [6], over 46 µM in assay [7], 3.98 µM (active) in [14] and 2.51 µM (active) in assay [15]. The Potency entry in assay [16] is “inactive”. Besides, in assay [17], the outcome was inactive.

In the case of `COc1ncc2nc(-c3ccccc3)c(=O)n(C3CC3)c2n1`, the results for the Potency in assay [1], in assay [6] and in assay [7] were over 11.4 µM, over 9.22 µM and over 46 µM, respectively. The activity change, negative = inhibition in [2] was -10.7%; in assay [4], 7.49%. Also, the activity, negative = inhibition in assay [5] is -13.4%. Also, the Potency result in assay [8], in assay [9], in [14], in assay [15] and in assay [16] was “inactive” throughout. The outcome in assay [17] was inactive.

Source of the values: PubChem BioAssay (NCATS).
